The supplement of paper PMC12350171
Counter-ions that a name gives are not always drawn.

How the values were obtained:
Conditions in all cases: 20 µM
[1] = tested on: Salmonella enterica typhimurium; experiment: growth AUC normalised to DMSO control (fraction of control); higher = less growth inhibition, active = hit call of the paper
Method in brief: (§1)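 Pathogens were passaged twice under anaerobic conditions, then inoculated into pre-reduced mGAM plates at a starting OD578 of 0.01, with compound at 20 μM and 1% DMSO, and sealed with breathable membranes. For Haemophilus parainfluenzae, the medium was supplemented with hemin and NAD. OD578 was read every hour for 24 h in three biological replicates. Growth-curve AUC was calculated by the trapezoidal rule up to the exponential-to-stationary transition and normalised to DMSO controls on the same plate.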

[2] = tested on: Shigella flexneri; experiment: as above
Method in brief: as §1

[3] = tested on: Vibrio cholerae; experiment: as above
Method in brief: as §1

[4] = tested on: Yersinia pseudotuberculosis; experiment: as above
Method in brief: as §1

[5] = tested on: P. vulgatus RND KO; experiment: growth AUC normalised to DMSO control (median) (fraction of control); higher = less growth inhibition, active = hit call of the paper
Method in brief: (§2)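 For normalised area under the curve, growth curves were truncated at entry into stationary phase, integrated by the trapezoidal rule and divided against vehicle wells on the same plate. The curves came from strains passaged twice overnight without oxygen and then grown in mGAM in 96-well plates at a starting OD578 of 0.01. Each well held an approved-drug library compound at 20 μM with 1% DMSO, and OD578 was read hourly for 24 h in an anaerobic incubator. Values are medians of three biological replicates.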

[6] = tested on: P. vulgatus WT; experiment: as above
Method in brief: as §2

[7] = tested on: S. enterica typhimurium WT; experiment: as above
Method in brief: as §2

[8] = tested on: S. enterica typhimurium tolC KO; experiment: as above
Method in brief: as §2

Measured: growth AUC normalised to DMSO control
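For growth AUC normalised to DMSO control (median) in this document: active when median AUC fell below 0.1.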

CNc1ncnc2c1ncn2[C@@H]1O[C@H](CO)[C@@H](O)[C@H]1O [N6-methyladenosine]
inactive: [1] 0.972 | [2] 1.03 | [3] 1 | [4] 0.97 | [5] 0.998 | [6] 1.02 | [7] 1.02 | [8] 1.01

COc1cc2nc(N3CCN(C(=O)C4COc5ccccc5O4)CC3)nc(N)c2cc1OC (stereo not drawn) [Doxazosin mesylate]
inactive: [1] 0.974 | [2] 0.985 | [3] 0.942 | [4] 0.996 | [5] 0.949 | [6] 0.916 | [7] 0.994 | [8] 0.952

O=C(O)Cc1cc(I)c(Oc2ccc(O)c(I)c2)c(I)c1 [Tiratricol]
inactive: [1] 0.971 | [2] 0.949 | [3] 0.919 | [4] 0.984 | [5] 0.817 | [6] 0.824 | [7] 1.01 | [8] 0.993

CC1(C)OC(=O)NC1=O [Dimethadione]
inactive: [1] 0.972 | [2] 0.995 | [3] 1.01 | [4] 0.998 | [5] 1.02 | [6] 1 | [7] 0.99 | [8] 0.997

C#C[C@]1(O)CC[C@H]2[C@@H]3CCc4cc(O)ccc4[C@H]3CC[C@@]21C [Ethinylestradiol]
inactive: [1] 0.985 | [2] 1.02 | [3] 0.996 | [4] 1.03 | [5] 0.913 | [6] 0.913 | [7] 0.998 | [8] 0.985

CC(C)[N+](C)(CCOC(=O)C1c2ccccc2Oc2ccccc21)C(C)C [Propantheline bromide]
inactive: [1] 0.974 | [2] 0.983 | [3] 0.967 | [4] 1 | [5] 0.966 | [6] 0.958 | [7] 1 | [8] 0.981

NCc1ccccc1CC(=O)N[C@@H]1C(=O)N2C(C(=O)O)=C(CSc3nnnn3CC(=O)O)CS[C@H]12 [Ceforanide]
active: [1] 0.00985 | [2] 0.0434 | [3] 0.0984 | [4] 0.023 | [5] 0.00761 | [6] 0.014 | [7] 0.00887 | [8] 0.00597

CCCC1C(=O)N2C(N(C)C)=Nc3ccc(C)cc3N2C1=O (stereo not drawn) [Azapropazone]
inactive: [1] 0.983 | [2] 0.96 | [3] 0.958 | [4] 0.964 | [5] 0.993 | [6] 1 | [7] 1 | [8] 0.995

COc1ccccc1OCC(O)CN1CCN(CC(=O)Nc2c(C)cccc2C)CC1 (stereo not drawn) [Ranolazine]
inactive: [1] 1 | [2] 1 | [3] 1.01 | [4] 1.01 | [5] 0.994 | [6] 1 | [7] 0.998 | [8] 0.998

CN1C(C(=O)Nc2ccccn2)=C(O)c2ccccc2S1(=O)=O [Piroxicam]
inactive: [1] 0.973 | [2] 0.995 | [3] 0.892 | [4] 1.01 | [5] 1.01 | [6] 1.04 | [7] 1.01 | [8] 0.977

CNCC[C@@H](Oc1ccccc1C)c1ccccc1 [Tomoxetine hydrochloride]
inactive: [1] 1.01 | [2] 1.02 | [3] 1.01 | [4] 1 | [5] 0.954 | [6] 0.969 | [7] 0.996 | [8] 0.974

CCC(=O)O[C@@H](O[P@](=O)(CCCCc1ccccc1)CC(=O)N1C[C@H](C2CCCCC2)C[C@H]1C(=O)O)C(C)C [Fosinopril]
inactive: [1] 1 | [2] 1.04 | [3] 1.05 | [4] 1 | [5] 0.998 | [6] 1.02 | [7] 1 | [8] 1.01

CC(C(O)c1ccc(O)cc1)N1CCC(Cc2ccccc2)CC1 (stereo not drawn) [Ifenprodil tartrate]
inactive: [1] 1 | [2] 1.05 | [3] 1.03 | [4] 1 | [5] 1.03 | [6] 1.02 | [7] 1.01 | [8] 1

CNC(=O)c1c(I)c(C(=O)NCC(=O)Nc2c(I)c(C(=O)O)c(I)c(C(=O)NCCO)c2I)c(I)c(N(C)C(C)=O)c1I [Ioxaglic acid]
inactive: [1] 0.968 | [2] 0.993 | [3] 1.01 | [4] 0.964 | [5] 1.01 | [6] 1 | [7] 0.997 | [8] 0.994

COc1ccc2c(c1)c(CC(=O)OCC(=O)O)c(C)n2C(=O)c1ccc(Cl)cc1 [Acemetacin]
inactive: [1] 0.979 | [2] 0.965 | [3] 0.985 | [4] 0.985 | [5] 0.855 | [6] 0.866 | [7] 0.993 | [8] 0.969

CN(C)CCOC1=Cc2ccccc2Sc2ccc(Cl)cc21 [Zotepine]
inactive: [1] 1.01 | [2] 1 | [3] 0.877 | [4] 1 | [5] 0.935 | [6] 0.874 | [7] 1.01 | [8] 0.959

C[n+]1ccccc1/C=N/O [Pralidoxime chloride]
inactive: [1] 0.998 | [2] 1.01 | [3] 0.971 | [4] 1.01 | [5] 1.01 | [6] 1 | [7] 1.01 | [8] 1

CCc1cc(C(N)=S)ccn1 [Ethionamide]
inactive: [1] 0.991 | [2] 0.963 | [3] 0.998 | [4] 0.975 | [5] 1 | [6] 0.986 | [7] 0.996 | [8] 0.994

CN1CCc2cccc3c2[C@H]1Cc1ccc(O)c(O)c1-3 [R(-) Apomorphine hydrochloride hemihydrate]
inactive: [1] 0.999 | [2] 1 | [3] 1.01 | [4] 1.02 | [5] 1.02 | [6] 1.05 | [7] 1.01 | [8] 0.983

COc1ccc(OC)c(C(O)CNC(=O)CN)c1 (stereo not drawn) [Midodrine hydrochloride]
inactive: [1] 0.992 | [2] 0.99 | [3] 1.02 | [4] 1.02 | [5] 1.02 | [6] 1.02 | [7] 1.02 | [8] 1

O=C(c1ccccc1)c1ccc2n1CCC2C(=O)O (stereo not drawn) [Ketorolac tromethamine]
inactive: [1] 0.986 | [2] 0.972 | [3] 0.97 | [4] 0.983 | [5] 0.997 | [6] 1.01 | [7] 1.01 | [8] 1

CN(Cc1ccc(C(C)(C)C)cc1)Cc1cccc2ccccc12 [Butenafine hydrochloride]
inactive: [1] 0.974 | [2] 0.968 | [3] 0.926 | [4] 0.99 | [5] 0.967 | [6] 0.96 | [7] 0.995 | [8] 0.957

CC(=O)O[C@]1(C(C)=O)CC[C@H]2[C@@H]3C=C(Cl)C4=CC(=O)CC[C@]4(C)[C@H]3CC[C@@]21C [Chlormadinone acetate]
inactive: [1] 0.989 | [2] 0.993 | [3] 1 | [4] 1 | [5] 0.945 | [6] 0.977 | [7] 0.998 | [8] 0.981

O=C1NCN(c2ccccc2)C12CCN(CCCC(c1ccc(F)cc1)c1ccc(F)cc1)CC2 [Fluspirilene]
inactive: [1] 1.04 | [2] 1.01 | [3] 1.04 | [4] 1.01 | [5] 1 | [6] 1.01 | [7] 1.02 | [8] 0.988

O=C(O)Cc1ccccc1Nc1c(Cl)cccc1Cl [Diclofenac sodium]
inactive: [1] 0.975 | [2] 0.957 | [3] 0.973 | [4] 0.982 | [5] 0.95 | [6] 0.964 | [7] 1 | [8] 0.997

O=C(O)c1cccnc1Nc1cccc(C(F)(F)F)c1 [Niflumic acid]
inactive: [1] 0.989 | [2] 0.998 | [3] 0.897 | [4] 1.01 | [5] 0.907 | [6] 0.936 | [7] 1 | [8] 0.961

Cc1c(C)c2c(c(C)c1O)CCC(C)(C(=O)O)O2 (stereo not drawn) [Trolox]
inactive: [1] 1 | [2] 1.02 | [3] 0.995 | [4] 1.01 | [5] 0.996 | [6] 1.02 | [7] 1 | [8] 1

CCCCC1(COC(=O)CCC(=O)O)C(=O)N(c2ccccc2)N(c2ccccc2)C1=O [Suxibuzone]
inactive: [1] 1 | [2] 1 | [3] 0.993 | [4] 1.01 | [5] 1.02 | [6] 1.03 | [7] 1.01 | [8] 0.985

CCOC(=O)n1ccn(C)c1=S [Carbimazole]
inactive: [1] 0.98 | [2] 1 | [3] 0.981 | [4] 0.998 | [5] 0.993 | [6] 1.01 | [7] 0.996 | [8] 1.01

CC(=O)c1ccc2c(c1)N(CCCN(C)C)c1ccccc1S2 [Acetopromazine maleate salt]
inactive: [1] 1 | [2] 1 | [3] 0.888 | [4] 0.949 | [5] 0.984 | [6] 0.963 | [7] 1 | [8] 0.969

N[C@@H](Cc1cc(I)c(Oc2cc(I)c(O)c(I)c2)c(I)c1)C(=O)O [(L) Thyroxine]
inactive: [1] 1.01 | [2] 1.02 | [3] 1.03 | [4] 1.02 | [5] 0.994 | [6] 1.06 | [7] 1.02 | [8] 0.983
